Data: PubChem BioAssay (Tox21)
Inconclusive results are not listed. The source made the active and inactive calls. Unless noted, calls come from the whole dose curve; as a rule, active = well fitted curve in the direction sought with a large enough effect in the repeat runs; inconclusive = weak or mixed curves; inactive = no such curve, though single readings can be large; an effect the other way counts as inactive or inconclusive.

How the values were obtained:
[1] = qHTS assay to identify small molecule agonists of the estrogen receptor alpha (ER-alpha) signaling pathway in the presence of an antagonist - cell viability counter screen (AID 1259386);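 note: series mostly up to about 92 µM; cells exposed to compounds for 22 h at 37 °C before the viability read; nearly all actives have a fitted effect of over 30% in size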
Method in brief: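 Cells are starved of estrogens for 5 days in charcoal-stripped serum, seeded for 24hr and co-treated with ICI-182,780 (10.0nM final) and test compounds. After 22hr at 37C, viability is read as CellTiter-Fluor fluorescence.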

[2] = target: Progesterone receptor (Homo sapiens) (UniProt P06401); assay: qHTS assay to identify small molecule agonists of the progesterone receptor (PR) signaling pathway (AID 1346784; calls by dose curve; note: nearly all actives have a fitted effect of over 30% in size; note: potency is the fitted concentration of half-maximal effect)
Method in brief: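 HEK 293T PR-UAS-bla reporter cells, 2% charcoal-stripped FBS; 6 hr settle at 37C/5% CO2, compound (DMSO) 16 hr, LiveBLAzer B/G FRET substrate 2 hr RT, fluorescence intensity read.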

[3] = target: Progesterone receptor (Homo sapiens) (UniProt P06401); assay: qHTS assay to identify small molecule antagonists of the progesterone receptor (PR) signaling pathway (AID 1346795; active = well fitted inhibition curve with a large enough effect in the signal ratio in the repeat runs, not every such curve was filed as active; the % refers to the signal ratio)
Method in brief: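 Beta-lactamase reporter, HEK293T PR-UAS-bla line; 2% charcoal-stripped FBS; 6 hr pre-incubation, 37C/5% CO2. Compound + R5020 1 nM final, 16 hr. LiveBLAzer B/G FRET substrate, 2 hr RT; fluorescence intensity read.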

[4] = qHTS assay to identify small molecule antagonists of the progesterone receptor (PR) signaling pathway - cell viability counter screen (AID 1346798); note: series mostly up to about 92 µM; nearly all actives have a fitted effect of over 50% in size
Method in brief: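 Luminescence readout (CellTiter-Glo, 30 min, RT) of viability in PR-UAS-bla HEK293T cells exposed to compound and R5020 agonist for 16 hr at 37C, 5% CO2; run in the same wells as the beta-lactamase reporter read.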

[5] = qHTS assay to identify small molecule agonists of the progesterone receptor (PR) signaling pathway - cell viability counter screen (AID 1346799; calls by dose curve; note: nearly all actives have a fitted effect of over 45% in size)
Method in brief: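 HEK293T PR-UAS-bla, 3,000 cells/well, 2% charcoal-stripped FBS; 6 h settle, compound 16 h at 37C/5% CO2; LiveBLAzer 2 h RT, then CellTiter-Glo 30 min RT, luminescence read.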

[6] = qHTS assay to identify small molecule antagonists of the TGF-beta/Smad signaling pathway - cell viability counter screen (AID 1346824); note: nearly all actives have a fitted effect of over 50% in size
Method in brief: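 SBE-bla HEK 293T cells, incubated overnight, then compound plus 0.25 ng/mL TGF-beta1 (stock added) for 5 hr at 37 C. Viability was read in the same wells by CellTiter-Glo luminescence after 30 min at room temperature.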

[7] = qHTS assay to identify small molecule agonists of the TGF-beta/Smad signaling pathway - cell viability counter screen (AID 1346829); note: top concentration of the series differs between compounds; nearly all actives have a fitted effect of over 45% in size
Method in brief: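 Here the cytotoxicity of library compounds is measured in SBE-bla HEK 293T cells treated for 5 hr, using CellTiter-Glo added to wells already read for the beta-lactamase reporter.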

[8] = qHTS assay to identify small molecule agonists of the TGF-beta/Smad signaling pathway (AID 1346859; active = well fitted activation curve with a large enough effect in the signal ratio in the repeat runs, not every such curve was filed as active; the % refers to the signal ratio; note: series mostly up to about 77 µM)
Method in brief: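 Read-out: fluorescence at 460 and 530 nm (405 nm excitation) after a 2 hr room-temperature incubation with beta-lactamase FRET substrate. SBE-bla HEK 293T cells had been treated with test compounds for 5 hr at 37 C.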

[9] = target: Thyrotropin-releasing hormone receptor (Homo sapiens) (UniProt P34981); assay: qHTS assay to identify small molecule antagonists of the thyrotropin-releasing hormone receptor (TRHR) signaling pathway (AID 1346877; active = well fitted inhibition curve with a large enough effect in the repeat runs, not every such curve was filed as active; note: series mostly up to about 51 µM)
Method in brief: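 Cells (TRHR-HEK293) are plated and kept 18 h at 37 °C/5% CO2. A calcium-sensitive dye is added for 2 h, compound follows for 5 min at room temperature, and TRH is then given at 1 nM final.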

[10] = target: Thyrotropin-releasing hormone receptor (Homo sapiens) (UniProt P34981); assay: qHTS assay to identify small molecule agonists of the thyrotropin-releasing hormone receptor (TRHR) signaling pathway (AID 1346891; calls by dose curve;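 note: HEK293 cells expressing TRHR with calcium dye readout; series mostly up to about 58 µM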)
Method in brief: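 HEK293/TRHR cells, 1500 per well, 18 h 37 °C; Ca dye 2 h 37 °C; pin-tool compound addition (agonist mode); kinetic fluorescence 3 min, 1 s reads; 15 concentrations, triplicate.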
% is set by controls: 0 for no effect and ±100 for the full control effect.

Progesterone receptor (Homo sapiens), sequence (P06401 whole entry, looked up): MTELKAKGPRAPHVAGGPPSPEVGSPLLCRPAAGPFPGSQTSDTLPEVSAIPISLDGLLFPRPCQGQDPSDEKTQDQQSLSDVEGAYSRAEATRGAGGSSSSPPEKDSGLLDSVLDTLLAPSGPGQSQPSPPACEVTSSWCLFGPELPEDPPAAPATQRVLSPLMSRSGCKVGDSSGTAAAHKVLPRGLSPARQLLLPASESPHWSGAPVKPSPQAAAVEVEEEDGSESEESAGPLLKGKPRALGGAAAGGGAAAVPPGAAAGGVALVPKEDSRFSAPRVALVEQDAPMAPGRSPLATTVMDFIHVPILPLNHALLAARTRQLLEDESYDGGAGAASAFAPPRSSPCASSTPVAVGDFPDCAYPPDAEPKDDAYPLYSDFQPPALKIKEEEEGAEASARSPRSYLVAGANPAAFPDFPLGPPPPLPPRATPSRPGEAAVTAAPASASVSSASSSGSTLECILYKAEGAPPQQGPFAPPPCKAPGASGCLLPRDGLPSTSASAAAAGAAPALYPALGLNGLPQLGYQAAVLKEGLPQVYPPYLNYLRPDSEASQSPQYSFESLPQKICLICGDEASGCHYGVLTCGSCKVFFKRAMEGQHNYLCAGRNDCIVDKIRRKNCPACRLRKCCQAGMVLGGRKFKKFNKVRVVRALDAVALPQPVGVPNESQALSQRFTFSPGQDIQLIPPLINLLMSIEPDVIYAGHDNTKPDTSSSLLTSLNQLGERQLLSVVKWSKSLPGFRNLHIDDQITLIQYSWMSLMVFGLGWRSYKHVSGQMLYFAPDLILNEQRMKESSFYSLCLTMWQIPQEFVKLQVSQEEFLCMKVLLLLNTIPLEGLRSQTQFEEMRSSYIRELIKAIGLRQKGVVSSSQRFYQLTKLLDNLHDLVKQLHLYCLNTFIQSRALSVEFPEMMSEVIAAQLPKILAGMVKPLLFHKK
Thyrotropin-releasing hormone receptor (Homo sapiens), sequence (P34981 whole entry, looked up): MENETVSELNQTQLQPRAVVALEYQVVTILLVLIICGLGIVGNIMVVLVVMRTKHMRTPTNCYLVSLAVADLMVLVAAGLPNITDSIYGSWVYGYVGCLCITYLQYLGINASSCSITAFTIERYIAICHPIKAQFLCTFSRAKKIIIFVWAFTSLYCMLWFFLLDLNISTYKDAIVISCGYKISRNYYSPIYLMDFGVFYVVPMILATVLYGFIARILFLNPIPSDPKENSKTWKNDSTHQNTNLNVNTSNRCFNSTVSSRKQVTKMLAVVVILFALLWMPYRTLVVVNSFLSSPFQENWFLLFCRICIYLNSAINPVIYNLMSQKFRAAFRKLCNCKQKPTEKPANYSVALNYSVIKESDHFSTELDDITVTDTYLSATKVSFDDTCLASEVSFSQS

CC(=O)NCCO
inactive: Potency [1] | Potency [2] | Potency [3] | Potency [4] | Potency [5] | outcome [6] | Potency [7] | Potency [8]

O=c1[nH]c2cc(C(F)(F)F)c(N3CCOCC3)cc2n(CP(=O)(O)O)c1=O
inactive: Potency [1] | Potency [2] | Potency [3] | Potency [4] | Potency [5] | outcome [6] | Potency [7] | Potency [8] | outcome [9] | outcome [10]

COC(CC(C)CCCC(C)(C)O)OC (stereo not given)
inactive: Potency [1] | Potency [2] | Potency [3] | Potency [4] | Potency [5] | outcome [6] | Potency [7] | Potency [8] | outcome [9] | outcome [10]

CC(C)(C)NCC(O)COc1cccc2c1C[C@H](O)[C@H](O)C2 (stereo not given in full)
inactive: Potency [1] | Potency [2] | Potency [3] | Potency [4] | Potency [5] | outcome [6] | Potency [7] | Potency [8]

CC1=CC[C@@H]2C[C@H]1C2(C)C
inactive: activity change, negative = cytotoxicity [1] 3.72% [at 19 µM] | activation [2] 3.56% [at 19 µM] | activity change, negative = inhibition [3] 6.78% [at 18.9 µM] | activity change, negative = cytotoxicity [4] 0.83% [at 18.9 µM] | activity change, negative = cytotoxicity [5] -14.1% [at 19 µM] | viability change, negative = cytotoxic [6] 2.23% [at 15.8 µM] | activity change, negative = cytotoxicity [7] 7.86% [at 15.8 µM] | activation [8] 0.129% [at 15.8 µM] | activity, negative = inhibition [9] 3.09% [at 10.5 µM] | activation [10] -0.516% [at 11.8 µM]

COc1ccc(C2C(=O)c3ccccc3C2=O)cc1
inactive: Potency [1] | Potency [2] | Potency [3] | Potency [4] | Potency [5] | outcome [6] | Potency [7] | Potency [8] | outcome [9] | outcome [10]

Cc1cccc(C)c1NC(=O)c1cc(S(N)(=O)=O)c(Cl)cc1O
inactive: Potency [1] | Potency [2] | Potency [3] | Potency [4] | Potency [5] | outcome [6] | Potency [7] | Potency [8] | outcome [9] | outcome [10]

CNC1CCCN(c2c(F)cc3c(=O)c(C(=O)O)cn(C4CC4)c3c2OC)C1 (stereo not given)
inactive: Potency [1] | Potency [2] | Potency [3] | Potency [4] | Potency [5] | outcome [6] | Potency [7] | Potency [8]

CCO[Si](C)(CCCOCC1CO1)OCC (stereo not given)
inactive: Potency [1] | Potency [2] | Potency [3] | Potency [4] | Potency [5] | outcome [6] | Potency [7] | Potency [8]

CCOC(=O)Oc1ccc(CCNC(=O)[C@H](CCSC)NC(C)=O)cc1OC(=O)OCC
inactive: Potency [1] | Potency [2] | Potency [3] | Potency [4] | Potency [5] | outcome [6] | Potency [7] | Potency [8]

CCCC(=O)OC(=O)CCC
inactive: Potency [1] | Potency [2] | Potency [3] | Potency [4] | Potency [5] | outcome [6] | Potency [7] | Potency [8]

Cc1ccc(N(CCO)CCO)cc1
inactive: Potency [1] | Potency [2] | Potency [3] | Potency [4] | Potency [5] | outcome [6] | Potency [7] | Potency [8]

COC1CCC=CO1 (stereo not given)
inactive: Potency [1] | Potency [2] | Potency [3] | Potency [4] | Potency [5] | outcome [6] | Potency [7] | Potency [8]

CC(C(=O)O)c1ccc(C(=O)c2cccs2)cc1 (stereo not given)
inactive: Potency [1] | Potency [2] | Potency [3] | Potency [4] | Potency [5] | outcome [6] | Potency [7] | Potency [8] | outcome [9] | outcome [10]

CC(C)(O)CCc1ccccc1
inactive: Potency [1] | Potency [2] | Potency [3] | Potency [4] | Potency [5] | outcome [6] | Potency [7] | Potency [8]

C1=CCC2CC=CC2C1 (stereo not given)
inactive: Potency [1] | Potency [2] | Potency [3] | Potency [5] | outcome [6] | Potency [7] | Potency [8] | outcome [9] | outcome [10]

CCC(Cl)CC(Cl)C(Cl)C(Cl)C(Cl)C(C)Cl (stereo not given)
inactive: activity change, negative = cytotoxicity [1] 5.27% [at 19 µM] | activation [2] -2.07% [at 19 µM] | activity change, negative = inhibition [3] -4% [at 18.9 µM] | activity change, negative = cytotoxicity [4] -5.89% [at 18.9 µM] | activity change, negative = cytotoxicity [5] 9.92% [at 19 µM] | viability change, negative = cytotoxic [6] -12.4% [at 15.8 µM] | activity change, negative = cytotoxicity [7] 0% [at 15.8 µM] | activity, negative = inhibition [9] 0.125% [at 10.5 µM] | activation [10] 0.352% [at 11.8 µM]

CCC(C)(C)C(=O)O
inactive: Potency [1] | Potency [2] | Potency [3] | Potency [5] | outcome [6] | Potency [7] | Potency [8] | outcome [9] | outcome [10]

O=CNNC=O
inactive: Potency [1] | Potency [2] | Potency [3] | Potency [5] | outcome [6] | Potency [7] | Potency [8] | outcome [9] | outcome [10]

CCCCCCCC(=O)OCCCCCC
inactive: Potency [1] | Potency [2] | Potency [3] | Potency [4] | Potency [5] | outcome [6] | Potency [7] | Potency [8] | outcome [9] | outcome [10]

O=C(C(=O)c1ccco1)c1ccco1
active: Potency [2] 2750 nM
inactive: Potency [1] | Potency [3] | Potency [4] | outcome [6] | Potency [7] | Potency [8]

O=[N+]([O-])C1(Br)COCOC1
inactive: Potency [1] | Potency [2] | Potency [3] | Potency [4] | Potency [5] | outcome [6] | Potency [7] | Potency [8] | outcome [9] | outcome [10]
